Entries with a potency or affinity are not part of this list.
Target: NAD-dependent protein deacylase sirtuin-5, mitochondrial (Homo sapiens) (UniProt Q9NXA8)
Experiment: blockers of sirtuin-5 peptide desuccinylation – biochemical, fluorescence imaging, cherry-pick, set 6, dose response (AID 720597);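 further: lower AMC signal can also come from blocking the trypsin step; 0% = median of neutral control wells and -100% = median of positive control wells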
Details: Purified SirT5, succinyl-peptide-AMC/trypsin fluorescence; series mostly up to 15 µM; activity change, negative = inhibition: at the top concentration;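 active means fitted half-maximal dose no more than twice the top valid tested dose, for compounds that lower signal; inconclusive means fit invalid, or curve flat with activity between -70 and -30; inactive means potency past limit, curve flat within ±30, or signal increasing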

Sequence of NAD-dependent protein deacylase sirtuin-5, mitochondrial (Homo sapiens) (Q9NXA8 whole entry, looked up): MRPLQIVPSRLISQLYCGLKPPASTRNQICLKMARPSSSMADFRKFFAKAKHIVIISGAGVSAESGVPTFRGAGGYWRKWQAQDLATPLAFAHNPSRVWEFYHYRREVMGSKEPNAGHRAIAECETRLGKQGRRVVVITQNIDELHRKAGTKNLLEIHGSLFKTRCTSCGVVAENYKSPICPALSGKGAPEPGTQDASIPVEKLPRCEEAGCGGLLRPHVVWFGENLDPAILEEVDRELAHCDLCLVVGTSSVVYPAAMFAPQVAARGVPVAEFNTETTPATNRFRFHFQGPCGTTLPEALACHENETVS

Activity change, negative = inhibition, inactive:
Cc1noc(C)c1S(=O)(=O)N(C)C[C@@H]1OCCCC[C@@H](C)Oc2ccc(NC(=O)Nc3cccc4ccccc34)cc2C(=O)N([C@H](C)CO)C[C@@H]1C -28%, O=C(C[C@H]1CC[C@@H](NC(=O)c2ccccc2)[C@H](CO)O1)NCCc1ccncc1 27.9%, COc1ccc(NC(=O)N(C)C[C@@H]2Oc3ccc(NS(=O)(=O)c4ccc(F)cc4)cc3C(=O)N([C@@H](C)CO)C[C@H]2C)cc1 16.3% [at 16 µM], C[C@@H]1CCCCO[C@@H](CN(C)Cc2ccc(C(F)(F)F)cc2)[C@H](C)CN([C@@H](C)CO)C(=O)c2cc(NS(=O)(=O)c3cccs3)ccc2O1 -23.6%, COc1ccccc1-c1ccc2c(c1)O[C@@H](CN(C)Cc1ccc3c(c1)OCO3)[C@H](C)CN([C@@H](C)CO)S2(=O)=O 22%, CO[C@H](CN(C)C(=O)c1ccc2c(c1)OCO2)[C@H](C)CN([C@H](C)CO)S(=O)(=O)c1ccccc1 -23.5%, C[C@@H]1CN([C@H](C)CO)C(=O)c2c(c3ccccc3n2C)-c2ccccc2CO[C@@H]1CN(C)S(=O)(=O)c1ccc(Cl)cc1 -23.3%, COc1ccc(NC(=O)N(C)C[C@H]2Oc3cc(C#CCC(C)C)ccc3S(=O)(=O)N([C@@H](C)CO)C[C@H]2C)cc1 10.4%, COc1ccc(S(=O)(=O)N(C)C[C@H]2Oc3cc(C#CC4CC4)ccc3S(=O)(=O)N([C@@H](C)CO)C[C@@H]2C)cc1 11.5%, O=C(NC1CCCCC1)[C@@H]1[C@@H](CO)[C@@H]2Cn3c(cccc3=O)[C@@H]2N1CC1CCCC1 19.3%, C[C@H]1CN([C@@H](C)CO)S(=O)(=O)c2ccc(/C=C/c3ccccc3)cc2O[C@@H]1CN(C)Cc1ccccc1 28.7%, Cc1noc(C)c1NC(=O)N(C)C[C@H]1OCCCC[C@@H](C)Oc2ccc(NS(=O)(=O)c3c(C)noc3C)cc2C(=O)N([C@H](C)CO)C[C@@H]1C 0.04% [at 16 µM], CC(=O)N(C)C[C@@H]1Oc2ncc(C#Cc3cccc(F)c3)cc2C(=O)N([C@H](C)CO)C[C@H]1C 18.7%, CNC[C@H]1Oc2ccc(NC(=O)Nc3ccc(F)cc3)cc2CC(=O)N([C@H](C)CO)C[C@@H]1C 13.9%, Cc1ccc(S(=O)(=O)Nc2ccc3c(c2)C(=O)N([C@@H](C)CO)C[C@H](C)[C@@H](CN(C)C(=O)Nc2ccc(C(F)(F)F)cc2)OCCCC[C@@H](C)O3)cc1 20.9%, CN(C)C(=O)c1cccc(-c2ccc([C@@H]3[C@H](CO)N4C(=O)CN(C(=O)C5CC5)C[C@@H]34)cc2)c1 7.57%, COc1ccc(NC(=O)N(C)C[C@@H]2Oc3ccc(NS(=O)(=O)c4ccc(F)cc4)cc3C(=O)N([C@H](C)CO)C[C@H]2C)cc1 -31.2%, C[C@H]1CN([C@@H](C)CO)S(=O)(=O)c2ccc(C#Cc3cccc(F)c3)cc2O[C@@H]1CN(C)S(=O)(=O)c1ccccc1F 5.03%, COCCNC(=O)c1cc2c(c(-c3cccc(-c4cccc(F)c4)c3)n1)[C@H](CCO)N([S@@](=O)C(C)(C)C)C2 -5.5%, C[C@H]1CN([C@@H](C)CO)C(=O)c2cccc(NC(=O)CCCCCC(=O)Nc3ccccc3N)c2O[C@@H]1CN(C)Cc1ccc(Oc2ccccc2)cc1 -22.4%, C[C@@H]1CN([C@H](C)CO)C(=O)c2cc(N(C)C)ccc2O[C@H]1CN(C)C(=O)Nc1ccc(F)cc1 -7.29%, C[C@H](CO)N1C[C@H](C)[C@@H](CN(C)C(=O)c2ccc3c(c2)OCO3)Oc2cc(/C=C/c3ccccc3)ccc2S1(=O)=O 30.9%, CN(C[C@H]1[C@@H](c2ccc(C3=CCCC3)cc2)[C@@H](CO)N1CCC(F)(F)F)S(C)(=O)=O 41.9%, C[C@H](O)C#Cc1ccc2c(c1)O[C@@H](CN(C)Cc1ccc(-c3ccccc3)cc1)[C@H](C)CN([C@H](C)CO)S2(=O)=O -26.5% [at 7.5 µM], C[C@@H]1CN([C@H](C)CO)S(=O)(=O)c2ccc(/C=C/c3ccccc3)cc2O[C@H]1CN(C)C(=O)NC1CCCCC1 4.48%, CN1c2ccc(-c3ccccc3)cc2[C@H]2[C@H](CCN2C(=O)Cc2ccccn2)[C@H]1CO -17.4%, CN(C)CC(=O)N1[C@H](CO)[C@@H](c2ccccc2)C12CN(C(=O)C1CCCC1)C2 13.7%, C[C@@H]1CN([C@@H](C)CO)C(=O)c2cc(NS(=O)(=O)c3ccccc3)ccc2O[C@@H](C)CCCCO[C@@H]1CN(C)Cc1ccc(C(F)(F)F)cc1 16.1%, C[C@H](O)C#Cc1ccc2c(c1)O[C@@H](CN(C)Cc1ccc(-c3ccccc3)cc1)[C@@H](C)CN([C@H](C)CO)S2(=O)=O 10.3%, Cc1ccc(S(=O)(=O)N(C)C[C@@H]2OCCCC[C@H](C)Oc3ccc(NS(=O)(=O)c4ccccc4)cc3C(=O)N([C@H](C)CO)C[C@@H]2C)cc1 28.1%, C[C@H]1CCCCO[C@H](CN(C)Cc2ccc(C(F)(F)F)cc2)[C@@H](C)CN([C@@H](C)CO)C(=O)c2cc(NS(=O)(=O)c3ccccc3)ccc2O1 0.872%, C[C@@H]1CN([C@H](C)CO)C(=O)Cc2cc(NC(=O)Nc3ccc(F)cc3)ccc2O[C@@H]1CN(C)C 1.73%, CO[C@H]1CN(C)C(=O)c2cc(NS(=O)(=O)c3ccc(Oc4ccccc4)cc3)ccc2OC[C@H](C)NC[C@H]1C -15.4%, C[C@H]1CN([C@@H](C)CO)C(=O)c2c(c3ccccc3n2C)-c2ccccc2CO[C@@H]1CN(C)Cc1ccc2c(c1)OCO2 -10.7%, COc1cccc(S(=O)(=O)N(C)C[C@H]2Oc3cc(C4=CCCCC4)ccc3S(=O)(=O)N([C@H](C)CO)C[C@H]2C)c1 -17.3%, Cc1ccc(S(=O)(=O)Nc2ccc3c(c2)C(=O)N([C@@H](C)CO)C[C@H](C)[C@@H](CN(C)Cc2ccc(C(F)(F)F)cc2)OCCCC[C@H](C)O3)cc1 -12.4%, C[C@@H]1CCCCO[C@@H](CN(C)Cc2ccc(C(F)(F)F)cc2)[C@H](C)CN([C@@H](C)CO)C(=O)c2cc(NS(=O)(=O)c3ccccc3)ccc2O1 18%, CCC(=O)N1[C@H](CO)[C@H](c2ccc(-c3ccccc3)cc2)[C@H]1CN(CC)C(C)=O 2.76%, C[C@H](CO)N1C[C@H](C)[C@H](CN(C)Cc2ccc(C(F)(F)F)cc2)Oc2ccc(NS(C)(=O)=O)cc2C1=O 17%, C[C@H](CO)N1C[C@H](C)[C@@H](CN(C)C(=O)C2CCOCC2)Oc2ncc(-c3ccccc3)cc2C1=O 4.08%

— PubChem BioAssay AID720597 (Broad Institute, 2013)
